TWEAK Fn14 block = blocks TWEAK-Fn14 interaction in a reporter cell assay. TWEAK-stimulated Fn14 reporter cells, luciferase luminescence, 8 h. inhibition, % at 10 µM. 360,000 compounds, 2% hits. AID 1159606; in the data active = inhibition above about 50%
EBV LMP1 NFkB = inhibitors of Epstein-Barr LMP1-induced NF-kappaB reporter. 350,000 compounds, 0.69% hits. inhibition, % at 12.5 µM. LMP1-induced NF-kappaB luciferase reporter cells, luminescence; in the data active = inhibition above about 41%; inconclusive = no clear call, values can overlap the other calls;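 also: 0% = neutral control wells and 100% = reference inhibitor control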
MITF TRPM1 inh = reduces MITF-dependent TRPM1 promoter luciferase signal; SK-MEL-5 TRPM1 promoter luciferase, 24 h; 330,000 compounds, 0.83% hits; inhibition, % at 12.5 µM;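 active = mean inhibition across replicates of 60% or more, whatever share of single replicates reaches that level; inconclusive = some that reach 60%, reason not given; inactive = mean inhibition across replicates below 60%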
Shn3 inh set2 = reduces Shn3 3'UTR luciferase signal in osteoblasts; Clone20 osteoblast Shn3 3'UTR firefly luciferase, 24 h; 360,000 compounds, 0.52% hits; inhibition, % at 12.5 µM;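 active = mean inhibition of at least 75% with every replicate also reaching 75%; inconclusive = mean inhibition at least 75% but some replicate below; inactive = mean inhibition below 75%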;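 also: 0% = median of neutral control wells and 100% = pilot-screen positive control compound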
Peg3 promoter = Peg3 promoter activity inhibition; HeLa PEG-Prom luciferase reporter, luminescence, overnight; inhibition, % at 20 µM; 360,000 compounds, 1.7% hits;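 active = inhibition of at least 50% at 20 µM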
TROY NFkB inh = inhibitors of TROY-dependent NF-kB signaling. Q293 LMP1-TROYcd NF-kB luciferase reporter, 4 h. AID 1347056. inhibition, % at 10 µM. 360,000 compounds, 0.98% hits;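 active = compounds whose plate-normalised and pattern-corrected inhibition of the luciferase reporter signal at the single screening dose is 50% or more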
The depositor's hits bear a star; ? = inconclusive; . = no result shown. A selection: hits, their analogues and other compounds. The true share with any hit is near 4.1%.

SMILES	TWEAK Fn14 block	EBV LMP1 NFkB	MITF TRPM1 inh	Shn3 inh set2	Peg3 promoter	TROY NFkB inh
CC(C)=C(NC(=O)c1ccccc1)C(=O)NCCc1nc2ccccc2[nH]1	16	-2	2	0	9	15
Oc1ccc(C[C@@H]2CNCCN2CCc2cc(C(F)(F)F)cc(C(F)(F)F)c2)cc1	-3	-10	1	-4	103*	1
CCCCCSc1nc2c(c(=O)[nH]c(=O)n2C)n1C	4	-1	.	10	-11	-13
O=C(Nc1ccc2oc(-c3cccnc3)nc2c1)c1ccc([N+](=O)[O-])o1	21	-3	71*	52	108*	3
C=CCNc1ncnc2c1ncn2[C@H]1CN(Cc2ccc(-c3ccccc3)cc2)C[C@@H](CO)O1	28	.	.	38	-4	17
O=NN(C(=O)NCc1cccnc1)C1CCCCC1	4	.	.	4	-13	58*
Cc1cc[n+](CC(=O)Nc2cccc(C)c2)cc1	-6	1	6	-6	14	-1
COCCNc1nc(NCc2ccccc2F)c2sccc2n1	-19	.	.	26	13	19
O=C1CC(Sc2nnc(-c3ccccc3O)o2)C(=O)N1c1ccccc1 (configuration not stated)	7	-3	6	93*	31	3
Cc1ccc(C(=O)N/C(=C/c2ccc(Cl)cc2)C(=O)NCC2CCCO2)cc1 (configuration not stated)	77*	2	-9	-7	-5	18
Cc1cc(C)cc(C(=O)NCC(=O)OCN2C(=O)c3ccccc3C2=O)c1	5	-5	1	-7	52*	15
Cc1ccc(NC(=O)c2ncn(CCCN(CCCn3cnc(C(=O)Nc4ccc(C)c(C)c4)n3)Cc3ccc4[nH]ccc4c3)n2)cc1C	20	-3	15	0	18	13
CN(Cc1ccccc1)CC(O)CN(C)Cc1ccccc1	-19	8	-13	18	-17	3
COc1ccc(-c2ccc(CN3C(C)C(=O)N(Cc4cn(CCC5OCCO5)nn4)CCS3(=O)=O)cc2)cn1 (configuration not stated)	-11	-2	.	12	15	-6
COc1ccc(C)cc1S(=O)(=O)N(CC(=O)N1CCCC1)c1ccc(C)cc1	13	-12	-12	18	15	15
O=C(COc1coc(CN2CCc3ccccc3C2)cc1=O)N1CCOCC1	7	0	9	-1	5	9
Cc1c(N=Cc2nc3ccccc3n2C)c(=O)n(-c2ccccc2)n1C	62*	-8	6	-7	-65	64*
COc1ccc(-c2c[n+]3c4n2CCCCC4=C(c2ccc(Br)cc2)C3)cc1	7	4	76*	24	46	8
CC1CC(C)CN(S(=O)(=O)c2ccc(NC(=O)c3ccc(=O)[nH]c3)cc2)C1 (configuration not stated)	10	-1	29	-4	6	31
O=C(O)Cn1ccc2cc(S(=O)(=O)N3CCCCCC3)ccc21	1	-7	2	-4	8	-19
O=C(O)CCN1C(=O)c2ccc(NC(=O)COc3ccccc3)cc2C1=O	3	1	8	-10	-1	-1
COc1cccc(-c2cnc3c(NC=O)cc(-c4cccc(NC(C)=O)c4)cn23)c1	30	.	.	5	48	61*
CC(NC(=O)CCOc1ccccc1)c1ccccc1 (configuration not stated)	-9	74*	-4	2	-16	-17
Fc1ccc(N2CCN(c3ncnc4c3nnn4Cc3ccccc3Cl)CC2)cc1	65*	24	10	27	33	37
Nc1nc(SCc2ccccc2)c2[nH]cnc2n1	9	4	-8	16	-11	7
SMILES	TWEAK Fn14 block	EBV LMP1 NFkB	MITF TRPM1 inh	Shn3 inh set2	Peg3 promoter	TROY NFkB inh
Cc1ccc(C(=O)NN2C(=O)C3C4c5ccccc5C(c5ccccc54)C3C2=O)cc1 (configuration not stated)	5	6	11	28	22	15
CC(C)C(=O)NC(c1ccccc1)c1cc([N+](=O)[O-])c2cccnc2c1O (configuration not stated)	24	16	-3	17	45	-9
COCCSc1nnc(NS(=O)(=O)c2ccc(C)cc2)s1	-2	-5	7	4	5	54*
CCCC(=O)OCC(=O)NCc1ccc(Cl)cc1	-1	0	-13	1	8	4
COc1ccc(-c2noc(CCC(=O)N3CCN(c4ccc(Br)cc4)CC3)n2)cc1	-13	12	5	5	15	12
CN1OC[C@@H]2CN(Cc3ccc4c(c3)OCO4)[C@H](c3ccc(N4CCCCC4)cc3)C[C@@H]21	-22	.	.	7	-6	12
Cc1c(C(=O)N2CCC(C)CC2)sc2ncn(CC(=O)N3CCC(C)CC3)c(=O)c12	11	-1	3	18	-9	14
COc1ccc(OC)c(NC(=O)C2(C)CCN2C(=O)Cc2ccc(Cl)cc2Cl)c1 (configuration not stated)	65*	.	.	7	7	13
COc1cc(-c2cc(C(=O)Nc3ccc(O)cc3)c3ccccc3n2)cc(OC)c1OC	-18	0	-1	10	18	0
CCCC(=O)Nc1nc(-c2ccc3c(c2)CCN3S(C)(=O)=O)cs1	9	9	-29	-1	-61	11
CC1(C)Cc2c(C#N)c(NCc3ccco3)nc(-c3ccco3)c2CO1	15	-6	-8	-7	-1	-2
CCCCNC(=S)NCC(c1ccccc1)c1c[nH]c2ccccc12 (configuration not stated)	18	-5	15	11	23	14
Fc1ccc(-c2nnc(-c3ccc(Cl)cc3Cl)o2)cc1	56*	3	.	8	-109	-20
CCN(CC)CCNc1ccc(CO)c2oc3cc(Cl)ccc3c(=O)c12	-86	-9	.	19	101*	-43
CC(=O)Nc1cccc(-c2cc(NC=O)c3ncc(-c4cccc(C(C)=O)c4)n3c2)c1	32	.	.	-57	44	3
CCSc1nnc(NC(=O)CSc2nnc(-c3c[nH]c4ccccc34)n2CC)s1	8	85*	3	4	-6	2
COC(=O)c1cc(S(=O)(=O)N2CCN(c3ccc([N+](=O)[O-])cc3)CC2)c[nH]1	-14	4	3	23	17	10
Cc1ccc(C(=O)NCc2nc3ccccc3[nH]2)o1	4	4	8	6	0	-1
CC(C)Cn1ccc(=O)n(CC(C)C)c1=O	-11	6	-3	4	-6	11
Cc1cc(C)c2c(N)c(C(=O)c3ccc(Cl)cc3Cl)sc2n1	52*	12	4	29	-1	30
COc1cc(OC)cc(-c2oc(=O)c3cc(OC)c(OC)cc3c2C(F)(F)F)c1	2	-4	70*	-1	18	4

Compound activity from PubChem BioAssay.
